This is part of a sample that, as a whole, favours compounds with a hit. Of some 83,000 tested, about 20% had one in any assay.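 Method: cells in 96-well plates; compound added at one concentration; 48 h incubation; percent growth measured; values under 10 scored active.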 Unmarked numbers belong to inactive results. Activity calls are given as the source filed them.
Experiments:
Assay in all cases: NCI-60 one-dose screen, 48 h (100 = growth as untreated, 0 = no growth, -100 = all killed)
Conditions in all cases: 10 µM unless noted
[1] = system: SK-MEL-2 melanoma
[2] = system: EKVX NSCLC
[3] = system: SN12C renal
[4] = system: UO-31 renal
[5] = system: TK-10 renal
[6] = system: ACHN renal
[7] = system: CAKI-1 renal
[8] = system: A498 renal
[9] = system: CCRF-CEM leukemia
[10] = system: MOLT-4 leukemia
[11] = system: SR leukemia
[12] = system: RPMI-8226 leukemia
[13] = system: OVCAR-8 ovarian
[14] = system: OVCAR-5 ovarian
[15] = system: OVCAR-4 ovarian
[16] = system: SK-OV-3 ovarian
[17] = system: IGROV1 ovarian
[18] = system: OVCAR-3 ovarian
[19] = system: HS 578T breast
[20] = system: NCI/ADR-RES ovarian

CN(C)c1ccc(-c2ccc3c(c2)c(-c2ccccc2)nc(=O)n3C)cn1
growth [1]: 26.8% | growth [2]: 69.6% | growth [3]: 42.6% | growth [4]: 42.3% | growth [5]: 56.4% | growth [6]: 49.9% | growth [7]: 34.7% | growth [8]: 25.8% | growth [9]: 13% | growth [10]: 29.9% | growth [11]: 16.7% | growth [12]: 2.69% (active) | growth [13]: 54% | growth [14]: 53.2% | growth [15]: 74.6% | growth [16]: 38.6% | growth [17]: 49.1% | growth [18]: 13.1% | growth [19]: 41.2% | growth [20]: 27.2%

CNC1=C([N+](=O)[O-])C(c2ccc(OC)cc2)C(C#N)=C(c2cccs2)O1 (stereo not given)
growth [1]: 119% | growth [2]: 104% | growth [3]: 105% | growth [4]: 80.6% | growth [5]: 124% | growth [6]: 109% | growth [7]: 94.2% | growth [8]: 117% | growth [9]: 108% | growth [10]: 101% | growth [11]: 112% | growth [12]: 111% | growth [13]: 103% | growth [14]: 108% | growth [15]: 100% | growth [16]: 110% | growth [17]: 108% | growth [18]: 99.4% | growth [19]: 106% | growth [20]: 107%

Cn1cc(-c2ccc(-c3cn(C)c4ccc(Cl)cc34)[nH]2)c2cc(Cl)ccc21
growth [1]: -18.9% (active) | growth [2]: -89.2% (active) | growth [3]: 7.64% (active) | growth [4]: -93.1% (active) | growth [5]: -28.7% (active) | growth [6]: -100% (active) | growth [7]: 4.42% (active) | growth [8]: 48.6% | growth [9]: -12.9% (active) | growth [10]: 19.1% | growth [11]: -13% (active) | growth [12]: 7.74% (active) | growth [13]: -5.8% (active) | growth [14]: -14.1% (active) | growth [15]: -57.7% (active) | growth [16]: -53.5% (active) | growth [17]: -45.9% (active) | growth [18]: -84% (active) | growth [19]: -28.6% (active) | growth [20]: -22.5% (active)

Cc1nc2ccccc2c(/C=C/c2ccccc2)c1C(=O)/C=C/c1ccccc1
growth [1]: 27% | growth [2]: 45.9% | growth [3]: 23.4% | growth [4]: 35.8% | growth [5]: 31% | growth [6]: 17.4% | growth [7]: 34.7% | growth [8]: 74% | growth [9]: 6.85% (active) | growth [10]: 10.8% | growth [11]: 12.3% | growth [12]: 8.21% (active) | growth [13]: 10.4% | growth [14]: 6.51% (active) | growth [15]: 38.5% | growth [16]: 68.1% | growth [17]: 18.5% | growth [18]: 3.37% (active) | growth [19]: 41.9% | growth [20]: 7.26% (active)

C=C(c1ccc(OC)c(/C=C/C(=O)c2ccc3c(c2)OCO3)c1)c1cc(OC)c(OC)c(OC)c1
growth [1]: 32.1% | growth [2]: 23.4% | growth [3]: 8.55% (active) | growth [4]: 23.4% | growth [5]: 23% | growth [6]: -26.5% (active) | growth [7]: 11.6% | growth [8]: 17.7% | growth [9]: 13.3% | growth [10]: 11.1% | growth [11]: 6.41% (active) | growth [12]: 11.7% | growth [13]: 6.09% (active) | growth [14]: 36.6% | growth [15]: 38.9% | growth [16]: 27.4% | growth [17]: 35.2% | growth [18]: 1.16% (active) | growth [19]: 40.8% | growth [20]: 5.57% (active)

O=C1/C(=C2\SC(=S)N(C3CC3)C2=O)SC(=S)N1C1CC1
growth [1]: 102% | growth [2]: 95.9% | growth [3]: 92.5% | growth [4]: 77.4% | growth [5]: 108% | growth [6]: 97% | growth [7]: 91.3% | growth [8]: 106% | growth [9]: 105% | growth [10]: 103% | growth [11]: 105% | growth [12]: 102% | growth [13]: 103% | growth [14]: 98.5% | growth [15]: 97.2% | growth [16]: 109% | growth [17]: 95.5% | growth [18]: 107% | growth [19]: 97.4% | growth [20]: 102%

Cc1ccc2nc(NC(=O)CSc3nc(-c4ccccc4)c(C#N)c4nnnn34)sc2c1
growth [1]: 109% | growth [2]: 106% | growth [3]: 111% | growth [4]: 80.2% | growth [5]: 141% | growth [6]: 106% | growth [7]: 94.6% | growth [8]: 109% | growth [9]: 106% | growth [10]: 99.4% | growth [11]: 72.8% | growth [12]: 117% | growth [13]: 108% | growth [14]: 113% | growth [15]: 101% | growth [16]: 100% | growth [17]: 102% | growth [18]: 122% | growth [19]: 98% | growth [20]: 106%

CC(=O)OC[C@]12CC[C@@H]([C@@H](C)c3nnc(-c4ccncc4)o3)[C@@H]1[C@H]1CC[C@@H]3[C@@]4(C)CC[C@H](OC(C)=O)C(C)(C)[C@@H]4CC[C@@]3(C)[C@]1(C)CC2
growth [1]: 82.3% | growth [2]: 69.3% | growth [3]: 87.1% | growth [4]: 69% | growth [5]: 94.7% | growth [6]: 80.8% | growth [7]: 64.4% | growth [8]: 97.4% | growth [9]: 68.4% | growth [10]: 57.2% | growth [11]: 53.2% | growth [12]: 47.4% | growth [13]: 90.4% | growth [14]: 109% | growth [15]: 72.3% | growth [16]: 90.7% | growth [17]: 100% | growth [18]: 80.9% | growth [19]: 92.1% | growth [20]: 90.6%

Cc1cccc(N2CCC(=O)NC2=S)c1
growth [1]: 122% | growth [2]: 107% | growth [3]: 98.2% | growth [4]: 88.2% | growth [5]: 104% | growth [6]: 107% | growth [7]: 101% | growth [8]: 107% | growth [9]: 154% | growth [10]: 104% | growth [11]: 121% | growth [12]: 117% | growth [13]: 99.9% | growth [14]: 105% | growth [15]: 107% | growth [16]: 107% | growth [17]: 103% | growth [18]: 110% | growth [19]: 107% | growth [20]: 105%

CC(=O)c1sc2sc(C(C)=O)c(C)c2c1C
growth [1]: 107% | growth [2]: 42.8% | growth [3]: 98% | growth [4]: 88.4% | growth [5]: 74.9% | growth [6]: 98.9% | growth [7]: 86.4% | growth [8]: -82.4% (active) | growth [9]: 63.6% | growth [10]: 85.5% | growth [11]: 75.6% | growth [12]: 66.7% | growth [13]: 84% | growth [14]: 93.2% | growth [15]: 108% | growth [16]: 81.2% | growth [17]: 101% | growth [18]: 110% | growth [19]: 92% | growth [20]: 95.6%

CN(CCC(=O)c1ccccc1)CCC(=O)c1ccccc1
growth [1]: 91% | growth [2]: 103% | growth [3]: 82.5% | growth [4]: 77.1% | growth [5]: 88.8% | growth [6]: 107% | growth [7]: 90.7% | growth [8]: 78.9% | growth [9]: 80.6% | growth [10]: 94.5% | growth [11]: 49.9% | growth [12]: 50.8% | growth [13]: 93.2% | growth [14]: 95.5% | growth [15]: 103% | growth [16]: 99.8% | growth [17]: 95.3% | growth [18]: 113% | growth [19]: 100% | growth [20]: 86.5%

N=C(N)c1ccc(-c2ccc(-c3cc(Cl)cc(Cl)c3)s2)nc1
growth [1]: 109% | growth [2]: 94.5% | growth [3]: 83% | growth [4]: 90.6% | growth [5]: 115% | growth [6]: 74.8% | growth [7]: 30.9% | growth [8]: 91.6% | growth [9]: 21.7% | growth [10]: 2.78% (active) | growth [11]: 8.46% (active) | growth [12]: 8.67% (active) | growth [13]: -17.5% (active) | growth [14]: 93.9% | growth [15]: 59.1% | growth [16]: 84.1% | growth [17]: 46.7% | growth [18]: 19.8% | growth [19]: 94% | growth [20]: 91.4%

O=C1/C(=C/c2ccc(O)c(O)c2)COc2ccc(-c3ccccc3)cc21
growth [1]: 59% | growth [2]: 78.8% | growth [3]: 13.9% | growth [4]: -64.6% (active) | growth [5]: 25.8% | growth [6]: 15.3% | growth [7]: 4.86% (active) | growth [8]: 30.7% | growth [9]: 16.2% | growth [10]: 10.9% | growth [11]: -20% (active) | growth [12]: -13.1% (active) | growth [13]: 26.5% | growth [14]: 50.6% | growth [15]: 26.6% | growth [16]: 81.1% | growth [17]: -13.1% (active) | growth [18]: 20.2% | growth [19]: 15% | growth [20]: 19.2%

CCN1C(=O)N(CC)C2C1NC(=S)N2/N=C/c1ccc(C(F)(F)F)cc1 (stereo not given)
growth [1]: 87.9% | growth [2]: 81.6% | growth [3]: 82.4% | growth [4]: 62.3% | growth [5]: 95% | growth [6]: 79% | growth [7]: 37% | growth [8]: 44.9% | growth [9]: 80.2% | growth [10]: 70.5% | growth [11]: 28.4% | growth [12]: 76.8% | growth [13]: 86.8% | growth [14]: 81.3% | growth [15]: 72.7% | growth [16]: 79% | growth [17]: 60.6% | growth [18]: 64.8% | growth [19]: 66.2% | growth [20]: 69.5%

COc1ccc(/C=C/C(c2cc(OC)c(OC)c(OC)c2)n2ccnc2)cc1O (stereo not given)
growth [1]: 41.7% | growth [2]: 81.2% | growth [3]: 57.2% | growth [4]: 59.9% | growth [5]: 84.5% | growth [6]: 46.3% | growth [7]: 60.2% | growth [8]: 67.5% | growth [9]: 37.1% | growth [10]: 31.9% | growth [11]: 6.18% (active) | growth [12]: 15.1% | growth [13]: 41% | growth [14]: 103% | growth [15]: 78.8% | growth [16]: 33.5% | growth [17]: 55.7% | growth [18]: 4.86% (active) | growth [19]: 32.1% | growth [20]: 45.7%

Oc1ccc(/C=C/c2ccc(O)cc2)cc1
growth [1]: 90.8% | growth [2]: 76.5% | growth [3]: 62.5% | growth [4]: 21.5% | growth [5]: 61.1% | growth [6]: 11% | growth [7]: 78.7% | growth [8]: 77.5% | growth [9]: 4.33% (active) | growth [10]: 74.9% | growth [11]: 47.7% | growth [12]: 12.8% | growth [13]: 35.7% | growth [14]: 135% | growth [15]: 12% | growth [16]: 99.7% | growth [17]: 43.9% | growth [18]: 47.7% | growth [19]: 61.3% | growth [20]: 20.3%

Source: PubChem BioAssay (NCI)
